{"source": "PubChem BioAssay AID652017", "about": "(The Scripps Research Institute Molecular Screening Center, 2013)", "note": "The whole screen tested about 370,000 compounds, of which about 3,800 (1%) were called active. Cut-off read from the data, not from the text of the source: active = activation above about 7.8%; inactive = the rest. The entries come from a sample that favours actives as a whole."}
{"experiment": "SMARCA2 (BRM) function activators, primary screen, cell-based, luminescence, high throughput (AID 652017);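 note: 0% = vehicle wells and 100% = reference activator wells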", "conditions": "MG213 cells, MMTV-luciferase reporter, dexamethasone, overnight; at 9.1 µM; active compounds read high"}
{"smiles": "CC(=O)Nc1ccc(Nc2nc3c(S(=O)(=O)c4ccc(C)c(C)c4)nnn3c3ccccc23)cc1", "activation": "0.7% (inactive)"}
{"smiles": "O=C(COC(=O)CNC(=O)c1ccco1)Nc1ccc(F)cc1", "activation": "-3.14% (inactive)"}
{"smiles": "Cc1ccccc1NC(=O)COC(=O)c1ccc(Sc2ncn[nH]2)c([N+](=O)[O-])c1", "activation": "-3.59% (inactive)"}
{"smiles": "COc1ccc(-n2c(SCC(=O)Nc3ccc(C)c(Cl)c3)nc3ccccc3c2=O)cc1", "activation": "-5.45% (inactive)"}
{"smiles": "O=C(Nc1ccc(F)cc1)c1cc2c(s1)CCCC2", "activation": "10.2% (active)"}
{"smiles": "Cc1nc2ccc(NC(=S)N3CCC(C)CC3)cc2nc1C", "activation": "7.91% (active)"}
{"smiles": "COC(=O)C1CN(CC(C)C)CCS(=O)(=O)N1Cc1ccc(C)cc1", "note": "(stereo not given)", "activation": "-1.21% (inactive)"}
{"smiles": "CCOC(=O)N1CCN(C(=O)C[C@H]2C[C@@]3(C(=O)OC)C(=C[C@H](C(C)(C)C)O[C@@H]3C)N(Cc3ccc(Cl)cc3Cl)C2=O)CC1", "activation": "-4.25% (inactive)"}
{"smiles": "CCC(C)c1ccc(NC(=S)N2CCCC2)cc1", "note": "(stereo not given)", "activation": "-0.97% (inactive)"}
{"smiles": "COc1ccc(S(=O)(=O)N(C)C[C@H]2Oc3c(NC(=O)Nc4ccc5c(c4)OCO5)cccc3C(=O)N([C@H](C)CO)C[C@@H]2C)cc1", "activation": "-0.71% (inactive)"}
{"smiles": "COc1ccc(C)cc1S(=O)(=O)N(CC(=O)Nc1cccc([N+](=O)[O-])c1)c1ccc(C)cc1", "activation": "9.29% (active)"}
{"smiles": "CCOC(=O)[C@]12CCCC3=C1N(CCC3)C(=O)[C@@H](CC(=O)N1CCSCC1)C2", "activation": "-1.03% (inactive)"}
{"smiles": "COc1ccccc1Cc1c(-c2ccc(Cl)cc2)nc2ccc(Cl)cn12", "activation": "4.42% (inactive)"}
{"smiles": "Cc1ccc(C2=CCN(C)C(=O)N2c2ccc(Cl)cc2)cc1", "activation": "1.89% (inactive)"}
{"smiles": "Cc1ccc(CSc2nnc(SCC(=O)NN=Cc3cc(Br)ccc3F)s2)cc1", "activation": "-6.75% (inactive)"}
{"smiles": "O=C(Nc1ccc(Br)cc1)OCCN1C(=O)CCC12CCC(c1ccccc1)CC2", "note": "(stereo not given)", "activation": "-0.9% (inactive)"}
{"smiles": "CCOc1cc(NC(=S)NCCCOC)c(OCC)cc1NC(=O)c1ccco1", "activation": "9.88% (active)"}
{"smiles": "COc1ccc(C(=O)Nc2ccc3c(c2)OCO3)cc1OC", "activation": "16.7% (active)"}
{"smiles": "Cc1ccc(-c2c[n+](=O)c3c(n2[O-])CCC3)cc1", "activation": "-3.37% (inactive)"}
{"smiles": "CC(C)c1ccc(S(=O)(=O)NC2CCCC2)cc1", "activation": "-1.52% (inactive)"}
{"smiles": "O=C(CCCCCn1c(=S)[nH]c2ccsc2c1=O)NC1CCCCC1", "activation": "8.72% (active)"}
{"smiles": "O=C(CN1CCCc2ccccc21)NCc1ccc(F)cc1", "activation": "4.7% (inactive)"}
{"smiles": "CCCCOc1ccc(Cl)cc1CSc1nncn1N", "activation": "1.44% (inactive)"}
{"smiles": "CN1CCc2c(sc3c2c(NCc2ccco2)nc2nnnn23)C1", "activation": "0.32% (inactive)"}
{"smiles": "COc1ccc2c(c1)CN1CN(CCc3ccccc3)S(=O)(=O)CC21", "note": "(stereo not given)", "activation": "5.9% (inactive)"}
{"smiles": "COC(=O)Cc1nnn2c1[C@H](C)[C@H](c1ccccc1[N+](=O)[O-])OCC2", "activation": "9.58% (active)"}
{"smiles": "O=C(NCC1CCCO1)c1cc2c(s1)CCCC2", "note": "(stereo not given)", "activation": "10.9% (active)"}
{"smiles": "O=C(CSc1nnc(COc2ccccc2)n1-c1ccc(Cl)cc1)Nc1ccc2c(c1)OCO2", "activation": "-6.63% (inactive)"}
{"smiles": "CS(=O)(=O)c1ccc(C(=O)NNC(=O)c2cccs2)cc1", "activation": "-1.1% (inactive)"}
{"smiles": "COc1ccc(Cn2cccc(NC(=O)Nc3ccc(C#N)cc3)c2=O)cc1", "activation": "-4.78% (inactive)"}
{"smiles": "CCOC(=O)N1CCN(C(=O)C[C@@H]2C(=O)N(CCc3ccc(Cl)cc3)C3=CCCC[C@]32C(=O)OCC)CC1", "activation": "-1.86% (inactive)"}
{"smiles": "Cc1ccccc1NC(=O)Cn1nnc(-c2ccccc2F)n1", "activation": "1.3% (inactive)"}
{"smiles": "COc1ccc(NC(=O)ON=C2c3ccccc3-c3ccccc32)cc1", "activation": "3.56% (inactive)"}
{"smiles": "Cc1cc(O)c(NC(=O)c2ccc(C)c([N+](=O)[O-])c2)cc1C", "activation": "9.28% (active)"}
{"smiles": "CCCCNC(=O)C[C@H]1C(=O)N(Cc2ccc(OC)cc2)C2=CCCC[C@@]21C(=O)OCC", "activation": "-1.43% (inactive)"}
{"smiles": "CCOc1cc(NC(=S)NCCCN(C)C)c(OCC)cc1NC(=O)C1CC1", "activation": "1.16% (inactive)"}
{"smiles": "Cc1nc2cc(S(=O)(=O)C(F)(F)F)ccc2s1", "activation": "5.28% (inactive)"}
{"smiles": "O=C(CSc1c2c(nc3ccc(Cl)cc13)CCCC2)NCc1ccco1", "activation": "3.79% (inactive)"}
{"smiles": "COC(=O)[C@H](C(C)C)N(CCCc1cn(Cc2ccccc2)nn1)S(=O)(=O)c1ccc(F)cc1Br", "activation": "-0.98% (inactive)"}
{"smiles": "C=CCn1c(SCC(N)=O)nnc1-c1ccccc1OC", "activation": "-5.95% (inactive)"}
{"smiles": "COC[C@@H]1CCCN1c1ccc2c(c1)O[C@H](C)CCN(C1CC1)S2(=O)=O", "activation": "-0.54% (inactive)"}
{"smiles": "COc1ccc(C(=O)N2CCN(c3ncccn3)CC2)cc1S(=O)(=O)N1CCOCC1", "activation": "-2.62% (inactive)"}
{"smiles": "COc1ccc(C(=O)Nc2ccnn2C2CCN(Cc3ccncc3)CC2)cc1", "activation": "-1.75% (inactive)"}
{"smiles": "C#CCN([C@H](C(=O)OC)C(C)CC)S(=O)(=O)c1ccccc1Br", "note": "(stereo not given in full)", "activation": "-1.68% (inactive)"}
{"smiles": "Cc1cc(C(=O)NNC(=S)NC(C)c2ccccc2)cs1", "note": "(stereo not given)", "activation": "-0.96% (inactive)"}
{"smiles": "Clc1ccc(-n2c(COc3ccccc3)nnc2SCc2nc3ccccc3[nH]2)cc1", "activation": "-4.61% (inactive)"}
{"smiles": "CC(=O)n1cc([C@H]2C=C(C(=O)N3CCOCC3)O[C@@H](OCc3ccc(CO)cc3)C2)c2ccccc21", "activation": "-0.72% (inactive)"}
{"smiles": "CCN(CC)CCCNC(=O)Cn1cnc2sc(C)c(S(=O)(=O)N3CCN(c4ncccn4)CC3)c2c1=O", "activation": "-0.93% (inactive)"}
{"smiles": "Cc1ccccc1C#CC1=CC(=O)CC(C)(C)C1", "activation": "9.9% (active)"}
{"smiles": "CC(C)C(=O)NC(NC(=S)NC1CCS(=O)(=O)C1)C(Cl)(Cl)Cl", "note": "(stereo not given)", "activation": "1.31% (inactive)"}
{"smiles": "CC(=O)c1cccc(-c2cnc3c(NC=O)cc(-c4ccc(N5CCN(C)CC5)cc4)cn23)c1", "activation": "16.7% (active)"}
{"smiles": "CNC(=O)CN1C(=O)NC(c2ccccc2)(c2ccccc2)C1=O", "activation": "-2.01% (inactive)"}
{"smiles": "O=C(CCCc1ccccc1)NCc1ccccc1", "activation": "8.27% (active)"}
{"smiles": "Cc1ccc2nnn(Cc3cccc(C(C)(C)C)c3O)c2c1", "activation": "-2.51% (inactive)"}
{"smiles": "COc1ccc(S(=O)(=O)N(C)C)cc1NC(=O)CSc1ncccn1", "activation": "1.65% (inactive)"}
{"smiles": "CN(C)[C@H]1CCN(c2cccc3c2S(=O)(=O)N2CC[C@H](C2)O3)C1", "activation": "0.57% (inactive)"}
{"smiles": "Cc1cccc(OC(C)C(=O)N2CCc3ccccc3C2)c1", "note": "(stereo not given)", "activation": "-2.36% (inactive)"}
{"smiles": "CC(C)CSc1nnc(-c2cccnc2)n1Cc1ccccc1", "activation": "-4.95% (inactive)"}
{"smiles": "CCOc1ccc(-n2c(SCC(=O)Nc3cc(C)c(NC(=O)c4ccccc4)cc3OC)nnc2-c2cccc(Cl)c2)cc1", "activation": "-5.83% (inactive)"}
{"smiles": "COc1ccccc1CN(C)C(=O)c1cc2ccccc2o1", "activation": "-0.29% (inactive)"}
{"smiles": "O=C(C=CC(=O)Nc1ccc(F)cc1F)Nc1ccc(F)cc1F", "activation": "0.37% (inactive)"}
{"smiles": "Cn1c(=O)c(C(=O)Nc2ncccn2)c(O)c2ccccc21", "activation": "2.91% (inactive)"}
{"smiles": "O=C1NC[C@H](Cc2ccc(O)cc2)N(C[C@@H]2CCCN2C[C@H](Cc2ccccc2)N2C[C@H](Cc3ccccc3)N(CC3CCCCC3)C(=O)C2=O)C1=O", "activation": "-2.98% (inactive)"}
{"smiles": "COCCn1c(C)cc(C(=O)CSc2nc3ccccc3c(=O)n2C(C)COC)c1C", "note": "(stereo not given)", "activation": "-2.97% (inactive)"}
{"smiles": "Cc1ccc(-n2c(SCC(=O)Nc3ccc(S(=O)(=O)Nc4nccs4)cc3)nnc2-c2ccncc2)cc1", "activation": "-0.03% (inactive)"}
{"smiles": "c1ccc2cc3c(NCCN4CCOCC4)ccnc3cc2c1", "activation": "15.8% (active)"}
{"smiles": "C=CCn1c(=O)c2ccccc2n2c(SCC(=O)N3CCCc4ccccc43)nnc12", "activation": "1.43% (inactive)"}
{"smiles": "COC(=O)[C@]12C[C@H](CC(=O)NCC34CC5CC(CC(C5)C3)C4)C(=O)N(Cc3ccc(Cl)cc3Cl)C1=C[C@H](COCc1ccccc1)O[C@@H]2C", "activation": "-1.25% (inactive)"}
{"smiles": "Cc1ccc(NS(=O)(=O)c2ccc(C(C)C)cc2)cc1S(=O)(=O)N1CCOCC1", "activation": "-0.94% (inactive)"}
{"smiles": "Cc1cc(C)n(C(=O)CCNC(=O)c2ccccc2Cl)n1", "activation": "0.01% (inactive)"}
{"smiles": "CCCOc1ccc(Oc2c(Cl)cnn(Cc3cccc4ccccc34)c2=O)cc1", "activation": "-0.93% (inactive)"}
{"smiles": "Cc1cc(-n2cnc(-c3cn(C)nc3C)n2)no1", "activation": "8.03% (active)"}
{"smiles": "CC(C)CNC(=O)C1(C)CCCN1C(=O)CSc1ccccc1", "note": "(stereo not given)", "activation": "-1.93% (inactive)"}
{"smiles": "Cc1cccc(C)c1NC(=O)c1ccc(CN2CCc3ccccc3C2)cc1", "activation": "-1.14% (inactive)"}
{"smiles": "C=CS(=O)(=O)N(Cc1nnn(Cc2ccccc2)c1Br)[C@H](C(=O)OC)C(C)C", "activation": "3.93% (inactive)"}
{"smiles": "C[C@H](C(=O)N(C)c1ccccc1)[C@@H](O)c1ccc(Cl)cc1", "activation": "-0.55% (inactive)"}
{"smiles": "O=C(CCCCCCCC(=O)N1CCCCC1)N1CCCCC1", "activation": "-4.31% (inactive)"}
{"smiles": "COc1cc(OC)cc(-c2cc3ccc(F)cc3cn2)c1", "activation": "7.74% (inactive)"}
{"smiles": "O=C(NC1CCCC1)C(=O)c1c[nH]c2ccccc12", "activation": "10.3% (active)"}
{"smiles": "CCCCN(CC)C(=S)Nc1ccc2nc3n(c(=O)c2c1)CCCCC3", "activation": "-4.18% (inactive)"}
{"smiles": "COc1ccc(/C=N/NC(=O)c2cc(-c3cccc(C)c3)nc3ccccc23)cc1O", "activation": "8.84% (active)"}
{"smiles": "Cc1cc(=O)[nH]c(N/N=C/c2ccc3c(c2)OCCO3)n1", "activation": "8.3% (active)"}
{"smiles": "CSc1ccc(C#N)cc1NC(=O)c1ccc(Cl)cc1", "activation": "-0.91% (inactive)"}
{"smiles": "Cc1ccc(F)c(NC(=O)CCc2ccccc2)c1", "activation": "11.3% (active)"}
{"smiles": "CCc1nc2c(OCCOc3ccccc3)cccn2c1N(C)C(=O)c1ccc(OC)cc1", "activation": "-6.52% (inactive)"}
{"smiles": "O=C(NCCS(=O)(=O)NCc1ccc(Cl)cc1)c1ccccc1", "activation": "-0.89% (inactive)"}
{"smiles": "Cc1ccc(S(=O)(=O)N(CC(=O)Nc2cccc([N+](=O)[O-])c2)Cc2ccc(Cl)cc2)cc1", "activation": "-2.5% (inactive)"}
{"smiles": "O=C(Cc1ccc([N+](=O)[O-])cc1)NCCc1ccc2c(c1)OCO2", "activation": "4.55% (inactive)"}
{"smiles": "Cc1cc(O)ccc1NC1=CC(=O)CC(C)(C)C1", "activation": "-2.49% (inactive)"}
{"smiles": "O=C(CSc1nc2ccccc2n1Cc1ccccc1)NNC(=S)Nc1ccccc1", "activation": "4.3% (inactive)"}
